Data from PubChem BioAssay AID686979 (National Center for Advancing Translational Sciences (NCATS), 2013).
Hit rate of the full screen: of about 420,000 compounds, about 50,000 (12%) were called active. Roughly 26% stayed inconclusive and do not appear here. What follows is part of a selection rich in actives, with near analogues and random picks from the rest. A number with no mark means an inactive call. Calls follow the shape of the dose curve; as a rule, active = well fitted inhibition curve with a large enough effect; inconclusive = small, poorly fitted or top-dose-only effect; inactive = flat fitted curve, though single readings scatter.

Assay: qHTS for Inhibitors of human tyrosyl-DNA phosphodiesterase 1 (TDP1): qHTS in cells in presence of CPT; also: nearly all actives have a fitted effect of over 55% in size
Conditions: chicken DT40 Tdp1-/-;hTDP1 cells + 20 nM CPT, ATP luminescence, 48 h; series mostly up to 46.2 µM; activity change, negative = growth inhibition: at the top concentration
Procedure, shortened: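 Chicken DT40 Tdp1-/- cells stably complemented with human TDP1 were seeded at 400 cells/well in medium containing 20 nM camptothecin, exposed to pin-transferred compounds, and grown at 37 °C for at least 48 hr. Viability was read as ATP luminescence.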
% is scaled to controls: 0 for no effect and ±100 for the full control effect; potency is read from the fitted curve at half-maximal effect.

Structure (SMILES) | activity change, negative = growth inhibition | Potency
CCOC(=O)c1ccccc1N1C(=O)C2Sc3[nH]c(=O)sc3C(/C=C/c3ccccc3)C2C1=O (stereo unspecified) | – | 18.4 µM (active)
O=C(NCCCN1CCCCC1)C1CCCN(c2ncnc3c2nc2n3CCCCC2)C1 (stereo unspecified) | 4.33% (inactive) | –
Cc1ccnc(N2CCCC(C(=O)Nc3cc(F)ccc3C)C2)n1 (stereo unspecified) | -19.3% (inactive) | –
COC(=O)c1ccccc1SC1CC(=O)N(c2cccc(C)c2)C1=O (stereo unspecified) | – | 9.2 µM (active)
Clc1ccc(N/N=C/c2cccs2)nn1 | 14.4% (inactive) | –
COc1ccccc1CNC(=O)C1CCN(C(=O)[C@@H]2Cc3ccccc3CN2)CC1 | -4.36% (inactive) | –
C[C@H]1CC[C@]2(O[C@@H](CCO)C[C@@H](O)[C@@H]2O)O1 | -12.3% (inactive) | –
COc1ccc(OC)c(CN2CCN(C(=O)CNC(=O)c3cc(C)cc(C)c3)CC2)c1 | -27.7% (inactive) | –
O=C(CN(C(=O)CCC(=O)Nc1nccs1)c1ccc(F)cc1)NCc1ccc2c(c1)OCO2 | -19.5% (inactive) | –
Cc1cc(C)c2c(n1)sc1c(=O)n(-c3ccccc3)c(=O)[nH]c12 | 1.18% (inactive) | –
Cc1ccccc1C1=N/C(=C/c2cccnc2)C(=O)O1 | -27.4% (inactive) | –
COc1cc(OC)cc(C(=O)OCC(=O)Nc2ccc(F)cc2F)c1 | 10.6% (inactive) | –
COc1cccc(N2C(=O)CC(N3CCc4ccccc4C3)C2=O)c1 (stereo unspecified) | -2.6% (inactive) | –
C=CCSc1ccc(S(=O)(=O)N2CCN(C)CC2)cn1 | 0.991% (inactive) | –
O=S1(=O)CCOC[C@H](Cc2ccccc2)N1Cc1ccccc1Br | -0.698% (inactive) | –
COc1ccc([C@H]2N[C@]3(CCCN(CC4CCCCC4)C3=O)[C@H]3C(=O)N(C)C(=O)[C@@H]23)cc1 | -14.1% (inactive) | –
CCCCNC(=O)CSc1nnc(-c2ccco2)n1C | -3.19% (inactive) | –
CCCCN(C(=O)COc1ccc(NC(C)=O)cc1)C1CCS(=O)(=O)C1 (stereo unspecified) | -15.7% (inactive) | –
COc1cccc(CNC(=O)c2nnn(CC(=O)Nc3cc(C)ccc3C)c2N)c1 | -3.62% (inactive) | –
COC(=O)c1ccc(CSc2nncn2N)cc1 | 2.13% (inactive) | –
CCOC(=O)NN1C(=O)c2ccccc2NC1c1ccccc1O (stereo unspecified) | – | 16.4 µM (active)
CCOC(=O)/C=C/C(=O)OCC(=O)NC(c1ccccc1)c1ccccc1 | – | 5.8 µM (active)
COc1cc(C(=O)NNC(=O)CN2C(=O)NC3(CCCC3)C2=O)cc(OC)c1OC | 15.5% (inactive) | –
COc1ccc(Cc2nc3ccc(C(=O)NCc4ccccc4Cl)cc3o2)cc1 | – | 16.4 µM (active)
CC(N)(C(=O)O)c1ccc(-c2nn[nH]n2)cc1 (stereo unspecified) | -21.6% (inactive) | –
COc1ccc(S(=O)(=O)N2CCC(C(=O)N3CCCC3)CC2)cc1C | -14.2% (inactive) | –

Structure (SMILES) | activity change, negative = growth inhibition | Potency
O=C(Nc1cc(S(=O)(=O)N2CCOCC2)ccc1N1CCOCC1)c1c(F)cccc1Cl | 4.69% (inactive) | –
CC1Cc2ccccc2N1CC(=O)Nc1ccc(S(N)(=O)=O)cc1 (stereo unspecified) | -8.99% (inactive) | –
Cc1cc(NC(=O)CSc2nc(=O)cc(N)n2-c2ccc(F)cc2)no1 | 12.2% (inactive) | –
Cc1nnc(SCC(=O)NCCOc2ccc(Cl)cc2)n1-c1ccccc1 | 5.23% (inactive) | –
O=C(NCCC1=CCCCC1)C1CCN(Cc2cnn(-c3ccccc3)c2-n2cccc2)CC1 | – | 23.1 µM (active)
C=CCN1CCN(c2ccncc2S(=O)(=O)N2CCN(C)CC2)CC1 | 12.7% (inactive) | –
O=C(c1cn(-c2ccccc2)nc1-c1cc2ccccc2oc1=O)N1CCOCC1 | 7.05% (inactive) | –
Cc1ccnc(NS(=O)(=O)c2ccc(NC(=O)c3oc4ccc(F)cc4c3C)cc2)n1 | -8.42% (inactive) | –
COc1ccc(C2/C(=C(/O)c3ccc4c(c3)CC(C)O4)C(=O)C(=O)N2Cc2ccncc2)cc1 (stereo unspecified) | 29.7% (inactive) | –
O=C(CCN1CCc2ccccc2C(O)(c2ccccc2)C1)c1ccc2c(c1)OCCO2 (stereo unspecified) | – | 2.31 µM (active)
COc1cc(OC)c(NS(=O)(=O)c2cn(C)cn2)cc1Cl | 3.73% (inactive) | –
O=C(NCc1ccccn1)[C@@H]1CCCN1C(=O)[C@@H]1CCCN1C(=O)c1ccccc1 | -1.15% (inactive) | –
Cc1nc2ccc(NC(=O)C3CCCCC3)cc2s1 | -1.83% (inactive) | –
O=C(NC1CCCC1)C1c2ccccc2OCC(=O)N1Cc1ccccc1 (stereo unspecified) | -18.2% (inactive) | –
CC(C)(C)S(=O)(=O)c1ccccc1-c1noc(-c2ccccc2)c1C(N)=O | 14.1% (inactive) | –
COc1ccccc1NC(=O)C(CC(=O)O)Cc1cc(C)cc(C)c1 (stereo unspecified) | -8.16% (inactive) | –
CCOC(=O)c1ccc(-c2ccc(/C=C(\C#N)C(=O)Nc3ccc(OCC)cc3)o2)cc1 | -5.81% (inactive) | –
COc1cc(OC)c(NC(=O)c2cc(S(=O)(=O)N3CCCC3)cn2C)cc1Cl | 1.61% (inactive) | –
CC1(C(=O)Nc2cccc3c2CCCC3)CCN1C(=O)C1(c2ccccc2)CC1 (stereo unspecified) | – | 16.4 µM (active)
Cc1ccc(S(=O)(=O)N(C)c2ccc(OCC(=O)OCC(=O)N(CC#N)c3ccccc3)cc2)cc1 | 4.22% (inactive) | –
C[n+]1ccc(/C=C/c2c[nH]c3ccccc23)cc1 | – | 1.03 µM (active)
CN(Cc1nc(-c2cnccn2)no1)Cc1n[nH]c2c1CCCCC2 | -17.5% (inactive) | –
COc1cccc(C(=O)NC(=O)Nc2nc(C)cc(C(F)(F)F)n2)c1 | -1.3% (inactive) | –
Cc1nn(-c2ccccc2)c(Cl)c1/C=N/NC(=O)c1nn(C)cc1[N+](=O)[O-] | -5.46% (inactive) | –
CCC(NC(=O)c1cc(COc2ccc(F)c(F)c2)on1)c1ccncc1 (stereo unspecified) | – | 20.6 µM (active)
